PP1 counter – blocks human PP1-alpha phosphatase, a PP5 counter-screen | P62136 | purified PP1alpha, OMFP fluorescence | inhibition, % at 6.7 µM | 0.9% of 320,000 active | AID 2235;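 active = inhibition above the mean inhibition of all tested compounds plus 3 SD, computed separately for each screening campaign, cut at about 15% in these data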
PG9 binder – PG9 antibody binding by small molecule; inhibition, % at 6.7 µM; AID 624416; 0.43% of 360,000 active; TR-FRET gp120-PG9 antibody binding; in the data active = inhibition above about 8.5%
proKLK7 act – activators of human kallikrein-7 zymogen; P49862; purified proKLK7, EDANS-DABCYL substrate fluorescence; 100% is mature enzyme control, 0% vehicle; activation, % at 7 µM; 0.9% of 370,000 active;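 active = activation above the mean of all tested compounds plus 3 SD, computed per campaign excluding outliers beyond control limits, cut at about 13% in these data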
Rev-erbA mod – modulators of human Rev-erb alpha DNA binding | activity, % at 10 µM | 0.79% of 370,000 active | Rev-erbα–FITC-DNA binding, fluorescence polarization, 90 min | P20393 | AID 1259318;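 active = activity above about 14%, limit read from the data; passing the limit was not always enough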
GASC-1 inh – human JMJD2C demethylase inhibition; 0.069% of 330,000 active; inhibition, % at 2.35 µM; Q9H3R0; AID 2099; GST-JMJD2C(1-420) H3K9me3 demethylation, DELFIA europium;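 active = more than half of a compound's replicate wells show inhibition beyond 50%, single wells judged on their own value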;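 also: signal counts dimethyl H3K9 product captured on neutravidin plate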
PP5 inh – inhibitors of human protein phosphatase 5 (PP5). inhibition, % at 6.7 µM. P53041. purified PP5c, OMFP substrate fluorescence. 0.18% of 320,000 active;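 active = inhibition above the campaign's mean inhibition across all tested compounds plus 3 SD, cut at about 9.5% in these data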
Target sequence (P53041 whole entry, looked up): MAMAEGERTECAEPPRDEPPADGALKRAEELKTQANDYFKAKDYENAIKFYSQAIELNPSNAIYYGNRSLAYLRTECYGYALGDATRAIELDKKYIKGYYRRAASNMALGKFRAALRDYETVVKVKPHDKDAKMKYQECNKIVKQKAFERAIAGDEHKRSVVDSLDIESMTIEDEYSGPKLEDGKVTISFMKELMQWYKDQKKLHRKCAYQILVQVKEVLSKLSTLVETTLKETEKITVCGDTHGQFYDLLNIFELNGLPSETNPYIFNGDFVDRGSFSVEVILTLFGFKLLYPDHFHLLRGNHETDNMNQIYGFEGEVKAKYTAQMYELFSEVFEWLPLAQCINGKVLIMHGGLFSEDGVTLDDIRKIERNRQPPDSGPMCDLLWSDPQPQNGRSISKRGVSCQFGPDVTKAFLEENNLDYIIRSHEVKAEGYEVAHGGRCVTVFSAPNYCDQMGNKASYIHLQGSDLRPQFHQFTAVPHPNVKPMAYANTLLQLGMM
PG9 binder conf – PG9 antibody binding, confirmed; shares compounds with PG9 binder; TR-FRET PG9 antibody binding, biochemical; inhibition, % at 6.7 µM; 90% of 1,500 active; in the data active = inhibition above about 9%
PGV04 Ab binding – binds control antibody PGV04 in PG9 binder counter-screen. inhibition, % at 6.7 µM. TR-FRET PGV04 antibody-gp120 binding, biochemical. shares compounds with PG9 binder. 95% of 1,500 active; in the data active = inhibition above about 9.5%
PG9 bind DR – small molecules binding HIV-1 gp120 antibody PG9; 95 tested, under 10 active; IC50, µM; shares compounds with PG9 binder; AID 651848; TR-FRET PG9 antibody-gp120 binding inhibition; in the data active = IC50 below about 10 µM
PGV04 DR counter – binds control antibody PGV04 in PG9 counter-screen; 20% of 95 active; shares compounds with PG9 binder; TR-FRET binding to control antibody PGV04; IC50, µM
PG126 binding DR – PG126 binding, dose response counter-screen | IC50, µM | TR-FRET binding to antibody PG126, counterscreen | 20% of 95 active | AID 651939 | shares compounds with PG9 binder
Hits are given with their value; – = inactive; ? = inconclusive; · = not tested or not shown. Compounds with a hit are over-represented: about 2.8% of the library has one in this group of screens. Rule as the data show it, unless noted: active = IC50 below about 9 µM; inactive = the rest.

SMILES	PP1 counter	PG9 binder	proKLK7 act	Rev-erbA mod	GASC-1 inh	PP5 inh	PG9 binder conf	PGV04 Ab binding	others
CC(=O)c1sccc1NC(=O)c1ccccc1C(=O)O	–	36.2	–	–	–	–	38.7	47.3
CCOC(=O)Cn1c(=NC(=O)CSC(C)=O)sc2cc(OC)ccc21	–	13	–	–	–	–	18	23
COc1cc2[nH]c(=S)n(NC(=O)c3ccccc3)c(=O)c2cc1OC	–	15.8	–	–	?	–	17.9	15.8	PG9 bind DR=–;PGV04 DR counter=–;PG126 binding DR=–
CCN(CC)CCN1C(=O)C(O)=C(C(=O)c2cc3cccc(OC)c3o2)C1c1ccc(F)cc1 (stereo not drawn)	–	14	–	–	–	–	30	37
C=CCNC(=O)Nc1ccc2c(c1)[C@@]1(CC(=O)N(CC(C)C)C1c1ccccc1)C(=O)N2C (stereo partly drawn)	·	·	–	–	·	·	·	·
Cc1noc(C)c1S(=O)(=O)N1CCCc2nc(-c3ccc(F)cc3)ccc21	·	–	–	–	·	·	·	·
C#CCOCCOCCOCCNc1nc(N2CCN(C(=O)CCCCCCCCCCNC(=O)[C@H](CCCCN)n3cc(CCO)nn3)CC2)nc(N2CCN(C(=O)CCCCCCCCCCNC(=O)[C@@H]([C@H](C)O)n3cc(C)nn3)CC2)n1	–	·	·	·	·	–	·	·
N/C(=N\OC(=O)COc1ccc2ccccc2c1Br)c1cccnc1	–	10	–	–	–	–	14	19
O=C(Cn1cccc1C(=O)c1ccccc1)NCCc1ccc(Cl)cc1	–	9.4	–	–	–	–	–	10
O=C(Oc1ccc(Cl)c2cccnc12)N1CCCCC1	–	–	–	–	–	–	·	·
CCCCOCCCNC(=O)C[C@@H]1C(=O)N(CCc2ccc(Cl)cc2)C2=CCCC[C@]21C(=O)OCC	·	·	–	–	·	·	·	·
COc1cc(C(=O)Oc2ccccc2)ccc1OCc1c(C)noc1C	–	11	–	–	–	–	17	13	PG9 bind DR=–;PGV04 DR counter=–;PG126 binding DR=–
Cc1nc(-c2ccc(Br)cc2)ccc1C(=O)O	–	14	–	–	–	–	24	30
Cc1cc2cc(CN3C(=O)c4ccccc4C3=O)ccc2n1C	–	31	–	–	–	–	39	63
Cc1cc(SCC(=O)Nc2ncc(Cl)cc2Cl)nc2ccccc12	–	12	–	–	–	–	15	20
O=c1[nH]c(-c2ccc(F)cc2)nc2c1sc(=S)n2-c1ccccc1	–	–	–	–	–	–	·	·
CCCC1CCC2(CCCN2CCOC(=O)Nc2ccc(OC)cc2)CC1 (stereo not drawn)	·	·	·	–	·	·	·	·
Cn1c(SCC(=O)N2CCc3ccccc32)nnc1-c1ccc(S(=O)(=O)N2CCCC2)cc1	–	9.5	–	–	–	–	17	25
Cc1nn(-c2ccccc2)c(C)c1/C=N\N1CCN(Cc2ccccc2Cl)CC1	·	·	–	–	·	·	·	·
CCn1c(=S)[nH]c2nc3c(cc2c1=O)CCCC3	–	22	–	–	–	–	10	9.9	PG9 bind DR=–;PGV04 DR counter=–;PG126 binding DR=–
COc1ccc(-c2cscc2N)cc1	·	–	–	–	·	·	·	·
CSCC[C@H](N)C(=O)O	·	·	·	–	·	·	·	·
C[C@H](O)[C@@H]1C(=O)N2CCc3c([nH]c4c(-c5ccccc5)cccc34)[C@@H]2C[C@@H]1N(C)C(=O)/C=C/c1ccccc1	·	–	–	–	·	·	·	·
Cc1nc(NCc2ccc(S(N)(=O)=O)cc2)c2c(C)c(C)sc2n1	–	40.5	–	–	–	–	21.5	30.8
Cc1nc(NCCc2ccc(S(N)(=O)=O)cc2)c2c(C)c(C)sc2n1	–	–	–	–	–	–	·	·
SMILES	PP1 counter	PG9 binder	proKLK7 act	Rev-erbA mod	GASC-1 inh	PP5 inh	PG9 binder conf	PGV04 Ab binding	others
CC(C)c1nc(SCC(=O)NC2CCCCC2)c2ccccc2n1	–	–	–	–	–	–	·	·
COC(=O)c1cc(NC(=O)c2ccc(-c3ccccc3)cc2)ccc1Cl	–	10	–	–	–	–	13	22
Cc1cc(C)c2nc(-c3ccccn3)cc(C(=O)Nc3cc(C)on3)c2c1	–	17	–	–	–	–	19	27
O=c1c2cc3c(nc2[nH]c(=S)n1-c1ccccc1)CCCC3	–	22	–	–	–	–	31	34
O=C(Nc1nc2ccccc2c(=O)s1)c1ccc(F)cc1Cl	–	71	–	–	–	–	60	77
CCOC(=O)c1ccccc1NC(=O)Cn1c(=O)n(Cc2ccccc2)c(=O)c2c(C)c(C)sc21	–	12	–	–	–	–	–	–
O=C(N/N=C/c1ccccn1)c1cc(-c2ccncc2)nc2ccccc12	–	15	–	–	–	–	19	34
CCc1ccc2oc(C(=O)Nc3ccc(S(N)(=O)=O)cc3)c(C)c2c1	–	10	–	–	–	–	15	21
O=C(Cn1nnc(-c2ccncc2)n1)Nc1ccc(Oc2ccccc2)cc1	·	·	–	–	·	·	·	·
CC(=O)Nc1ccc(S(=O)(=O)NCC2CCN(C(=O)C(=O)c3cccs3)CC2)cc1	·	–	–	–	·	·	·	·
Cc1ccc(NC(=O)CN2C(=O)S/C(=C\c3ccc(OCC(=O)O)c(Br)c3)C2=O)cc1	–	–	–	–	–	–	·	·
S=c1nc(COc2ccccc2)[nH]c2ccccc12	–	13	–	–	–	–	9.2	9.4
COC(=O)[C@]12C[C@H](CC(=O)NCC34CC5CC(CC(C5)C3)C4)C(=O)N(Cc3cccc4ccccc34)C1=C[C@H](C(C)C)O[C@@H]2C1CC1	·	·	–	–	·	·	·	·
CCOC(=O)Nc1ccc2c(COC(=O)C(NS(=O)(=O)c3ccc(Cl)cc3)C(C)O)cc(=O)oc2c1 (stereo not drawn)	·	–	–	–	–	·	·	·
C[C@@H]1OC(C2CCCCC2)N(C)[C@H]2C[C@H]3c4cc(N5CCOCC5)ccc4CCN3C[C@@H]12 (stereo partly drawn)	·	·	–	–	·	·	·	·
O=[N+]([O-])c1cccc(C2=Nn3c(nnc3-c3ccccc3)SC2)c1	·	·	–	–	·	·	·	·
COc1ccc(C(=O)CSc2nnc(-c3cc(C)on3)o2)cc1	–	19	–	–	–	–	23	49
Cc1ccc(NC(=O)C2CCN(c3ncccn3)CC2)cc1C	·	·	–	–	·	·	·	·
COc1ccc(C2=NN(C(=O)CN3CCCC3)C(c3ccc(OC)cc3)C2)cc1 (stereo not drawn)	–	–	–	–	–	–	·	·
O=C(Nc1ccc2ccccc2c1)c1ccc(Cl)cc1	–	10	–	–	–	–	13	18
CCOc1ccc(/C(O)=C2\C(=O)C(=O)N(c3ccccn3)C2c2ccccc2F)c(C)c1 (stereo not drawn)	·	9.6	–	–	·	·	22	32

Compound activity: PubChem BioAssay, several laboratories
